Only some compounds are listed: those with a hit (about 5.7% of all), similar ones and a draw of the others.
HP1b chromo inh – blocks HP1-beta chromodomain binding to methylated histone tails | Potency, µM (top dose mostly 114 µM), usual class: inhibitors | AlphaScreen HP1-beta / biotin-H3K9me3 peptide binding | AID 540317 | actives 0.56% (n = 390,000) | P83916; also: nearly all actives have a fitted effect of over 70% in size
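Compound inhibition of the preformed complex between 50 nM HP1-beta and 50 nM biotinylated H3K9me3 peptide was read by AlphaScreen. Buffer was PBS pH 7.4 with 0.01% Tween-20. Incubations ran 30 min at room temperature, with 10 ug/mL donor/acceptor beads.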
JMJD2E inh – JMJD2E (human) inhibition; actives 1.6% (n = 230,000); Potency, µM (top dose mostly 57.1 µM), most hits filed as inhibitors; B2RXH2; JMJD2E catalytic domain, FDH-coupled NADH fluorescence (FDH is formaldehyde dehydrogenase); AID 2147; active = well fitted inhibition curve with a large enough effect, not every such curve was filed as active; inconclusive = small, poorly fitted or top-dose-only effect, or another doubt; inactive = no such curve, though single readings can be large or run the other way; also: nearly all actives have a fitted effect of over 50% in size
L3MBTL1 inh – blocks human L3MBTL1. Q9Y468. AlphaScreen L3MBTL1–H3K9me1 peptide binding. Potency, µM (highest dose often 57.1 µM), most hits filed as inhibitors. actives 0.66% (n = 230,000). AID 485360; also: nearly all actives have a fitted effect of over 60% in size
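First, the protein-peptide complex forms for 30 min at room temperature (L3MBTL1 50 nM, biotinylated H3K9me1 peptide 75 nM). Next, compounds are pin-transferred and incubated 30 min. Finally, AlphaScreen beads are added and read after 30 min.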
PI5P4Ka inh – inhibitors of human PI5P4K alpha. PI5P4Kalpha enzyme, ADP-Glo luminescence, 60 min; hits give low values. max response, %. actives 1.2% (n = 330,000); active = max response of -50% or lower; inconclusive = between -30% and -50%; inactive = -30% or higher; also: value at the top dose of about 77 µM
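Enzyme plus substrate dispensed, test compounds pinned in, then ATP (5 microM final) added. After 60 min at RT, ADP-Glo reagent 1 for 45 min and reagent 2 for 30 min preceded luminescence imaging.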
JMJD2A Tudor – JMJD2A Tudor domain (human) inhibition; O75164; AlphaScreen JMJD2A-Tudor / H3K4me3 peptide binding; Potency, µM (series often up to 114 µM), most hits filed as inhibitors; actives 4.4% (n = 390,000); AID 504339; also: nearly all actives have a fitted effect of over 50% in size
Target sequence (O75164 whole entry, looked up, the tested form may be a part): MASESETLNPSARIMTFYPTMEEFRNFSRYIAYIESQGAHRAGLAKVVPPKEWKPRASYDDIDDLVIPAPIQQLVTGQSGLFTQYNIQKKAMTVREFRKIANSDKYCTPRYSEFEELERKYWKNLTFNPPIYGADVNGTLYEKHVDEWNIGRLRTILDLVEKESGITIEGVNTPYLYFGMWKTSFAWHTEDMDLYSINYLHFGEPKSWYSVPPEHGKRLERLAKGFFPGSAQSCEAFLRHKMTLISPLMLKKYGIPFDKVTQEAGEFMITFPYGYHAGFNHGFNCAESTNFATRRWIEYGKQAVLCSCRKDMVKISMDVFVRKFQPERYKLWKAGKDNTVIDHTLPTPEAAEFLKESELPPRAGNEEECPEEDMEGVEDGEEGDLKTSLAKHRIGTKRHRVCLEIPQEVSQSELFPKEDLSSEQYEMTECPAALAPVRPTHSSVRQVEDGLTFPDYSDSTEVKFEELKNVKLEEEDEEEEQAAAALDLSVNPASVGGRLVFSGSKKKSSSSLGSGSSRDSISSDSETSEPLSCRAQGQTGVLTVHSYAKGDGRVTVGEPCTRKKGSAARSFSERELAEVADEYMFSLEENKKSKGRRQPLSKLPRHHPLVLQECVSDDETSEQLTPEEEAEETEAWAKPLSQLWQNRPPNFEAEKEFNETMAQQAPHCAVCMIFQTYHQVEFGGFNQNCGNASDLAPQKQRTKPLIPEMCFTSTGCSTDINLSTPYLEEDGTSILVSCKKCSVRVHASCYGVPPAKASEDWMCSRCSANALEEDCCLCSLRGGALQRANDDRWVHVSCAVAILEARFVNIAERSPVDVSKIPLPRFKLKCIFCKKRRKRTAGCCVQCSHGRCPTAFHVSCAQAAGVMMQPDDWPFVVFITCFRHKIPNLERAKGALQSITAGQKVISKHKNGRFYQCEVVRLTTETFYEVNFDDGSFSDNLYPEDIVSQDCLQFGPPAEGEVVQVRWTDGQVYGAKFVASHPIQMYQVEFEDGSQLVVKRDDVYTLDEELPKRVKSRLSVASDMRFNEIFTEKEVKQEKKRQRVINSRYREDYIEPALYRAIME
BAZ2B block – BAZ2B (human) inhibition; Q9UIF8; AlphaScreen BAZ2B-H3K14Ac peptide displacement; Potency, µM (series often up to 114 µM), hits mostly inhibitors; actives 4.4% (n = 360,000); AID 504333; also: nearly all actives have a fitted effect of over 60% in size
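AlphaScreen displacement: compounds (up to 110uM) incubated 30 min at room temperature with a preformed 50 nM BAZ2B/50 nM biotinylated H3K14Ac peptide complex in PBS pH 7.4 with Tween-20. Donor and acceptor beads at 10 ug/mL final added, 20 min light-protected before reading.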
Of the large screens only hits and unclear results are named; the others gave an inactive call. Unless noted, calls follow the shape of the dose curve; as a rule, active = well fitted inhibition curve with a large enough effect; inconclusive = small, poorly fitted or top-dose-only effect; inactive = no such curve, though single readings can be large or run the other way.

Cc1ccc(C2C3=C(CC(C)(C)CC3=O)OC3=C2C(=O)CC(C)(C)C3)cc1	none
Cc1cc2c(cc3c(SCC(=O)Nc4cccc(Cl)c4C)nnc(C)n32)o1	none (no result: JMJD2E inh, L3MBTL1 inh, PI5P4Ka inh)
COc1ccc(NC(=O)C(C)n2nnc3sc(-c4ccccc4)cc3c2=O)cc1Cl (centres undefined)	HP1b chromo inh inconclusive, JMJD2A Tudor 79µM (no result: JMJD2E inh, L3MBTL1 inh, PI5P4Ka inh)
CCC(Oc1ccccc1)C(=O)Nc1nnc(S(=O)(=O)N2CCCCC2)s1 (centres undefined)	none (no result: JMJD2E inh, L3MBTL1 inh)
Oc1cccc(CN2CCOCC2)c1O	HP1b chromo inh 71µM, JMJD2A Tudor 10µM (no result: JMJD2E inh, L3MBTL1 inh, BAZ2B block)
Oc1cccc2ccc(/C=C/c3c(F)cccc3Cl)nc12	JMJD2E inh 28µM
O=C(Nc1nc(-c2ccccn2)cs1)c1ccc(Br)s1	JMJD2E inh inconclusive, JMJD2A Tudor inconclusive, BAZ2B block 35µM (no result: L3MBTL1 inh, PI5P4Ka inh)
O=C(OCc1cc(=O)n2c3c(sc2n1)CCCC3)c1cccc(NC(=O)c2ccccc2F)c1	none (no result: JMJD2E inh, L3MBTL1 inh, PI5P4Ka inh)
Cn1c(=O)c(=O)n(C)c2cc(S(=O)(=O)N3CCN(c4ccccc4)CC3)ccc21	none (no result: JMJD2E inh, L3MBTL1 inh, PI5P4Ka inh, BAZ2B block)
Cc1ccc(/C=N/N2CCN(Cc3cccc4ccccc34)CC2)s1	none
C#CCOCCOCCOCCNc1nc(N2CCN(C(=O)[C@H](Cc3cc4ccccc4[nH]3)n3cc([C@@H](N)C(C)CC)nn3)CC2)nc(N2CCN(C(=O)[C@H](CCCCN)n3cc([C@@H](N)CO)nn3)CC2)n1 (some centres undefined)	BAZ2B block 25.1µM (no result: HP1b chromo inh, PI5P4Ka inh, JMJD2A Tudor)
CC(=O)c1ccc(-c2c(C3C4C=CCCC4(C)C(=O)N3Cc3ccccc3)ccc3ccccc23)cc1 (centres undefined)	none (no result: JMJD2E inh, L3MBTL1 inh, PI5P4Ka inh, BAZ2B block)
S=C(c1ccc(-c2ccc(Cl)cc2)o1)N1CCCCC1	HP1b chromo inh inconclusive, L3MBTL1 inh inconclusive, JMJD2A Tudor 22µM, BAZ2B block 28µM (no result: PI5P4Ka inh)
CCN(CC)S(=O)(=O)c1cc(NC(=O)COC(=O)c2ccc(NC(=O)CC#N)cc2)ccc1C	JMJD2E inh 4µM (no result: L3MBTL1 inh)
O=C(NCCc1ccc(F)cc1)Nc1ccc([N+](=O)[O-])cc1	none (no result: JMJD2E inh, L3MBTL1 inh)
N/C(=N\OC(=O)Cc1ccccc1[N+](=O)[O-])c1ccccn1	JMJD2A Tudor inconclusive, BAZ2B block 56µM
COc1ccc2c(c1)O[C@H](c1ccc3c(c1)OCO3)[C@@H](OC(=O)NS(=O)(=O)c1ccc(C)cc1)C2=O	none (no result: HP1b chromo inh, L3MBTL1 inh, PI5P4Ka inh, JMJD2A Tudor, BAZ2B block)
Cc1cc(N/N=C/c2ccc(O)c(C)c2O)nc(-c2ccccc2O)n1	JMJD2E inh 25µM
CN(O)/C=c1/ccc2c(n1)C(=O)C=CC=2	L3MBTL1 inh 20µM, JMJD2A Tudor 20µM, BAZ2B block 7.9µM
Oc1ccc(/C=N/Nc2ccccc2)cc1	HP1b chromo inh inconclusive, JMJD2A Tudor 22µM
COc1ccc(N2CCN(C(=O)Cc3coc4cc(C)ccc34)CC2)cc1	BAZ2B block 40µM (no result: L3MBTL1 inh)
O=C(CCn1nc(-c2ccccc2)ccc1=O)NCCCN1CCCCCC1	JMJD2A Tudor inconclusive, BAZ2B block 79µM
COc1cccc(/C=N/NC(=O)Cn2nc(C)c([N+](=O)[O-])c2C)c1O	JMJD2E inh 11µM
COc1cc(OC)c2c(-c3ccccc3)cc(=O)oc2c1C(CC(=O)N1CCN(c2ccccc2)CC1)c1ccc(N(C)C)cc1 (centres undefined)	HP1b chromo inh inconclusive, JMJD2A Tudor 6.31µM, BAZ2B block 8.91µM (no result: L3MBTL1 inh)
CC(C)NC(=O)c1onc(CSc2ccc(F)c(F)c2)c1C(=O)NC(C)C	none (no result: JMJD2E inh, L3MBTL1 inh, BAZ2B block)
CC(C)=CCc1cc([C@@H]2CC(=O)c3ccc(O)c(CC=C(C)C)c3O2)ccc1O	PI5P4Ka inh -100, JMJD2A Tudor inconclusive (no result: JMJD2E inh, L3MBTL1 inh, BAZ2B block)
Cc1c(C(=O)OCCOc2ccccc2)[nH]c2c1C(=O)CC(c1ccccc1Cl)C2 (centres undefined)	none (no result: JMJD2E inh, L3MBTL1 inh, PI5P4Ka inh)
Oc1cccc2ccc(/C=C/c3ccccc3Cl)nc12	JMJD2A Tudor inconclusive (no result: JMJD2E inh, L3MBTL1 inh)
CN(C)S(=O)(=O)c1cccc(CNCC2COc3ccccc3O2)c1 (centres undefined)	HP1b chromo inh 50µM, JMJD2A Tudor 18µM, BAZ2B block 32µM (no result: JMJD2E inh, L3MBTL1 inh)
Cc1ccc(/C=N/N2CCN(Cc3ccccc3)CC2)o1	BAZ2B block inconclusive (no result: L3MBTL1 inh, PI5P4Ka inh)
CCCCC(NC(=O)Cc1c(C)c2cc3c(C)c(C)oc3c(C)c2oc1=O)C(=O)O (centres undefined)	none (no result: JMJD2E inh, L3MBTL1 inh)
O=S(=O)(c1ccc(F)cc1)N1CCN(CC(O)COCc2ccccc2)CC1 (centres undefined)	HP1b chromo inh inconclusive, JMJD2A Tudor 5.6µM (no result: JMJD2E inh, L3MBTL1 inh, BAZ2B block)
CC1CC(C)CN(CC(O)COCCOc2ccc(Br)cc2)C1 (centres undefined)	none
